Source: PubChem (The Scripps Research Institute Molecular Screening Center)
Hits are enriched below; roughly 2.8% of the tested compounds scored in any of these assays.
MsrA inhibitor: bovine MsrA inhibition; purified bovine MsrA, absorbance read-out; inhibition, % at 15.5 µM; 360,000 compounds, 0.75% hits; in the data active = inhibition above about 4.5%;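 note: 0% = vehicle wells with enzyme and 100% = reference inhibitor wells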
rCAG binder-1: r(CAG) repeat RNA binding. AID 651821. TO-PRO-1 dye displacement fluorescence. inhibition, % at 3 µM. 370,000 compounds, 1.3% hits;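 active = inhibition above the plate cutoff, the mean of all test compounds on that plate plus 3 SD, cut at about 35% in these data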;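 note: 0% = DMSO alone and 100% = 100 µM mitoxantrone as full dye displacement; higher means more dye released from RNA so lower well fluorescence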
sPLA2-III inh: Inhibits HGIII-sPLA2 liposome hydrolysis, primary screen. QFRET BODIPY PC-A2 liposome hydrolysis, fluorescence. inhibition, % at 12.2 µM. 370,000 compounds, 0.56% hits. AID 743126;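 active = inhibition above mean plus 3 SD of compounds lying within the high and low control bounds, cut at about 19% in these data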;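 note: 0% = median of test compound wells and 100% = no enzyme DMSO wells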
Target sequence (Q9NZ20 whole entry, looked up): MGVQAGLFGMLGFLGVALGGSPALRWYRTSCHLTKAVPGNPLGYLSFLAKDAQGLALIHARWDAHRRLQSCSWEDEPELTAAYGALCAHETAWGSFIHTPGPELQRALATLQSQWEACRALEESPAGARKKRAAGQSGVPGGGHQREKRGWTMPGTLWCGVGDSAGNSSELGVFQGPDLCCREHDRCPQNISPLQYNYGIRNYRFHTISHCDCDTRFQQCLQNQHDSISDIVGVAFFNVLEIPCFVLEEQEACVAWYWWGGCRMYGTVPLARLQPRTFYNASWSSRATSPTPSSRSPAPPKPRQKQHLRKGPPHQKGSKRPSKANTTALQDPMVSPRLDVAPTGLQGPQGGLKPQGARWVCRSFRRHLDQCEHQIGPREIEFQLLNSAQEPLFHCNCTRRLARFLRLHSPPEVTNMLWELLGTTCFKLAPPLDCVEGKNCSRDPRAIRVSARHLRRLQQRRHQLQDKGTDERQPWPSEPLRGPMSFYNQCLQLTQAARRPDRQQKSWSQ
MsrA act: bovine methionine sulfoxide reductase A activation; activation, % at 10.6 µM; purified bovine MsrA, absorbance read-out; 360,000 compounds, 0.3% hits; AID 602163; in the data active = activation above about 7.5%;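 note: 0% = vehicle and 100% = reference activator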
rCAG bind conf: r(CAG) RNA repeat binding, confirmation. 4,300 compounds, 70% hits. TO-PRO-1 dye displacement fluorescence. inhibition, % at 3 µM. AID 652065. shares compounds with rCAG binder-1;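 active = inhibition above a per-plate cutoff, the mean inhibition of sample wells plus 3 SD, cut at about 35% in these data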;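 note: loss of TO-PRO-1 fluorescence as compound displaces dye from 1x1 AA loop RNA; 0% = DMSO only wells and 100% = 100 µM mitoxantrone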
dCAG dye counter: DNA CAG dye complex inhibition counter-screen; inhibition, % at 3 µM; 4,300 compounds, 94% hits; d(CAG) DNA oligo TO-PRO-1 dye displacement, fluorescence; AID 652068; shares compounds with rCAG binder-1;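 active = inhibition above its plate's cutoff, the mean test-well inhibition plus 3 SD, cut at about 4.8% in these data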;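 note: 0% = DNA dye mix with DMSO and 100% = 100 µM mitoxantrone; hits displace the dye from DNA and so lower well fluorescence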
dCAG dye DR: counter-screen for rCAG binders: inhibitors of DNA CAG TO-PRO-1 complex. shares compounds with rCAG binder-1. DNA CAG/GTC duplex TO-PRO-1 dye displacement fluorescence. IC50, µM. 250 compounds, 20% hits. AID 686960; in the data active = IC50 below about 10 µM
dCAG DNA bind: counter-screen for rCAG binders: DNA CAG TO-PRO-1 complex inhibitors, late stage; shares compounds with rCAG binder-1; d(CAG) DNA duplex TO-PRO-1 dye displacement, fluorescence; IC50, µM; 30 compounds, 80% hits; AID 720649
rCAG binder-2: r(CAG) repeat RNA binding, TO-PRO-1 displacement; shares compounds with rCAG binder-1; r(CAG) RNA TO-PRO-1 dye displacement, fluorescence; IC50, µM; 30 compounds, 100% hits
hGIII sPLA2 conf: human GIII-sPLA2 inhibition, confirmation; inhibition, % at 12.2 µM; shares compounds with sPLA2-III inh; 2,000 compounds, 34% hits; recombinant hGIII-sPLA2, BODIPY PC-A2 QFRET fluorescence;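 active = mean inhibition across triplicates above the hit cutoff set in the earlier primary screen, cut at about 19% in these data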;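 note: 0% = enzyme with DMSO and 100% = DMSO wells lacking enzyme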
BODIPY interf: counter-screen for HGIII-sPLA2 inhibitors: 535nm fluorescence interference; shares compounds with sPLA2-III inh; BODIPY FL product fluorescence interference, QFRET; inhibition, % at 12.2 µM; 2,000 compounds, 8.5% hits; AID 743282;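 active = average inhibition above the solvent-only control mean plus 3 SD, cut at about 6% in these data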;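 note: 0% = DMSO with substrate plus product and 100% = DMSO with substrate alone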
* marks the source's active call; other numbers are inactive results; i = inactive; / = no result shown. Unless noted, the rule behind the calls is not given here.

SMILES	MsrA inhibitor	rCAG binder-1	sPLA2-III inh	MsrA act	rCAG bind conf	dCAG dye counter	others
Cc1cccc(N=Nc2ccc(N(C)C)cc2)c1	1	4	20*	-3	/	/	hGIII sPLA2 conf=27*;BODIPY interf=4
CN1C(=O)C(=Cc2ccc(Sc3ccccc3)o2)C(=O)N(C)C1=S	1	54*	-2	-2	58*	21*
Cc1ccc(OCCn2cccc2/C=C2/C(=O)NC(=O)N(Cc3ccco3)C2=O)cc1	0	36*	-1	-3	14	8.7*
Oc1c(Cl)cc(Cl)cc1CN1CCN(Cc2ccccc2)CC1	1	-6	-2	-1	/	/
CN1CCN(c2ccc(/C=C3\C(=O)NC(=S)N(c4cccc(Br)c4)C3=O)o2)CC1	0	27	-12	-2	/	/
Cc1cc(/C=C2\C(=O)NC(=O)N(Cc3ccccc3)C2=O)c(C)n1-c1ccc(Cl)c(C(=O)O)c1	0	43*	-12	-2	65*	24*
O=C(Nc1ccc(F)c([N+](=O)[O-])c1)N1C[C@H]2C[C@@H](C1)c1cccc(=O)n1C2	1	0	2	-4	/	/
O=C1NC(=O)N(Cc2ccccc2Cl)C(=O)/C1=C/c1cccs1	1	56*	-6	-5	3	2
O=c1[nH]c(O)c(/C=C2/C=CC(c3cc(Cl)ccc3Cl)=N2)c(=O)[nH]1	0	16	20*	-5	/	/	hGIII sPLA2 conf=17;BODIPY interf=2
CN(C)C1C(=O)C(C(N)=O)=C(O)C2(O)C(=O)C3=C(O)c4c(O)cccc4C(C)(O)C3C(O)C12 (stereo not drawn)	2	73*	3	-5	23	9.1*
O=C1NC(=O)N(Cc2ccc(F)cc2)C(=O)/C1=C\c1ccoc1	0	48*	-9	-2	38*	11*
Cc1cc(/C=C2\C(=O)NC(=O)N(Cc3ccccc3Cl)C2=O)c(C)n1-c1ccc(C(=O)O)cc1	0	39*	-12	-4	59*	18*
CN1C(=O)C(=Cc2ccc(Sc3ccccc3)o2)C(=O)N(C)C1=O	-2	5	2	0	/	/
Cc1ccc(-n2c(=S)[nH]c3ccccc3c2=O)cc1F	-1	36*	-13	-1	34	8.9*
CCCC[N+]12CCC(CC1)C(C(O)(c1ccccc1)c1ccccc1)C2 (stereo not drawn)	0	0	2	-5	/	/
CNc1ccc2oc(C[C@H]3O[C@@]4(CC[C@H]3C)O[C@H]([C@H](C)C(=O)c3ccc[nH]3)[C@H](C)C[C@H]4C)nc2c1C(=O)O	1	79*	-26	-1	38*	7.3*
O=C(N/N=C/c1c(O)n(CCC2=CCCCC2)c(=O)[nH]c1=O)c1ccccc1	3	46*	-8	-10	40*	11*
Cc1cccc(C#N)c1	0	2	-5	-5	/	/
O=C(O)CCn1cc(C=C2C(=O)NC(=O)NC2=O)c(-c2cc3ccccc3oc2=O)n1	2	7	7	-1	/	/
Cc1cc(OCC(=O)NC(Cc2ccc(Cl)cc2)C(=O)O)c2c3c(c(=O)oc2c1)CCC3 (stereo not drawn)	1	54*	-14	-1	54*	16*
COC(=O)CC(NC(=S)N1CC2C[C@@H](C1)Cn1c2cccc1=O)C(=O)OC (stereo partly drawn)	-1	-3	-2	-1	/	/
Cc1cc(C=C2C(=O)NC(=S)NC2=O)c(C)n1C1CCCC1	0	35*	8	-2	23	9.6*
CCCOC(=O)c1ccc(-[n+]2c(-c3ccccc3)cc(-c3ccccc3)cc2-c2ccccc2)cc1	2	13	26*	-5	/	/	hGIII sPLA2 conf=15;BODIPY interf=-44
COC(=O)C1=C(c2cc3ccccc3o2)C[C@@H]2CC[C@H]1N2C(=O)NCCCOC(C)C	1	-7	-7	-1	/	/
Cc1cc(/C=C2\C(=O)NC(=O)N(Cc3ccco3)C2=O)c(C)n1-c1ccc(C(=O)O)cc1	0	18	-6	-5	/	/
SMILES	MsrA inhibitor	rCAG binder-1	sPLA2-III inh	MsrA act	rCAG bind conf	dCAG dye counter	others
COC(=O)C(O)(c1ccc(NC(=S)NC(=O)c2ccccc2)cc1)C(F)(F)F (stereo not drawn)	0	-1	-9	-7	/	/
Oc1c(Cl)cccc1Cc1cc(Cl)cc(Cl)c1O	-1	59*	-177	-2	62*	16*	dCAG dye DR=>30
CC(N=Cc1c(O)[nH]c(=O)[nH]c1=O)c1ccccc1 (stereo not drawn)	0	1	8	-4	/	/
COc1cccc(CNC(=O)CCC(=O)N2C[C@H]3C[C@H](C2)c2cccc(=O)n2C3)c1OC	-1	-1	2	-3	/	/
Cn1cccc1/C=C1\C(=O)NC(=O)N(Cc2ccco2)C1=O	0	40*	-10	-4	9	3
O=C(N/N=C/c1c(O)n(CCC2=CCCCC2)c(=S)[nH]c1=O)c1ccccc1	2	70*	-2	-8	73*	32*	dCAG dye DR=i;dCAG DNA bind=2.2*;rCAG binder-2=0.99*
Cc1ccc(C2(O)CN3CCC2CC3)cc1 (stereo not drawn)	0	-1	-1	-1	/	/
CCNC(=S)N1CCn2cccc2C1c1cccnc1 (stereo not drawn)	3	-3	1	-3	/	/
COc1cc(/C=C2\C(=O)NC(=O)N(c3ccccc3)C2=O)c([N+](=O)[O-])cc1OC	1	3	-13	-3	/	/
Cc1cc(OCC(=O)N[C@@H](Cc2ccccc2)C(=O)O)c2c3c(c(=O)oc2c1)CCC3	3	27	8	-5	/	/
CC[C@@H](C(=O)[C@@H](C)[C@@H](O)[C@H](C)CCc1ccc(C)c(O)c1C(=O)O)[C@H]1O[C@](CC)([C@H]2CC[C@](O)(CC)[C@H](C)O2)C[C@@H]1C	1	58*	-52	0	60*	12*	dCAG dye DR=>30
Cc1cc(C=C2C(=O)N(C)C(=S)N(C)C2=O)c(C)n1C1CCCCC1	1	25	3	-3	/	/
COc1ccc(OC)c(N2C(=O)NC(=O)/C(=C/c3ccc([N+](=O)[O-])s3)C2=O)c1	1	79*	-13	-9	73*	38*
